# Screening results: PubChem BioAssay, Buhrlage Lab, Dana-Farber Cancer Institute and Novartis Institutes for BioMedical Research (Cambridge, Mass)
# Rows were chosen to be rich in hits. Some 1.7% of all compounds tested hit in one or more screens of this group.
# USP7 block – inhibitors of human USP7 deubiquitinase. Ubiquitin carboxyl-terminal hydrolase 7 (Homo sapiens), Q93009. purified USP7, Ub-rhodamine cleavage fluorescence. inhibition, % at 20 µM. actives 0.3% (n = 47,000)
# OTUD3 block – inhibitors of human OTUD3 deubiquitinase; purified OTUD3, Ub-rhodamine fluorescence, 2 h; actives 0.7% (n = 47,000); inhibition, % at 25 µM
# UCHL1 inh – inhibitors of human UCHL1 deubiquitinase | Ubiquitin carboxyl-terminal hydrolase isozyme L1 (Homo sapiens), P09936 | purified UCHL1, Ub-rhodamine cleavage fluorescence | inhibition, % at 20 µM | actives 0.2% (n = 47,000) | AID 1645859, 2021
# USP10 inh – inhibitors of human USP10 deubiquitinase; Ubiquitin carboxyl-terminal hydrolase 10 (Homo sapiens), Q14694; actives 1.1% (n = 47,000); purified USP10, Ub-rhodamine fluorescence, 60 min; inhibition, % at 20 µM
# The depositor's hits bear a star; nt = not tested or not shown. No stated cut-off is given here; in the data, active means inhibition above about 30%; inactive means the rest.
SMILES,USP7 block,OTUD3 block,UCHL1 inh,USP10 inh
CCCn1c(=O)n(CC(=O)c2ccc(Cl)cc2)c2c(C(N)=O)nc(-c3ccco3)nc21,6,-34,-4,-1
COc1cc(O)c2c(O)c3c(cc2c1)CC(C)OC3=O (centres undefined),-47,53*,20,7
COc1ccc(OC)c(C(C(=O)NC2CCCCC2)N(C(=O)c2ccc3c(c2)OCCO3)c2ccc(C)cc2)c1 (centres undefined),8,11,11,8
COc1ccc(CC(=O)NCC(c2ccc(N(C)C)cc2)N2CCCC2)cc1 (centres undefined),0,-6,1,0
C[C@H]1[C@H](C)CCC23CC[C@]4(C)[C@@](C=CC5[C@@]6(C)CC[C@H](O)C(C)(C)[C@@H]6CC[C@]54C)(OC2=O)[C@H]13 (some centres undefined),8,32*,2,20
O=C(Cn1cnc2c(cnn2-c2ccc(Cl)cc2)c1=O)NCc1ccccc1Cl,5,36*,-4,8
CC(C)Cc1ccc(-c2cc(-c3ccc(C(F)(F)F)cc3)c(C#N)c(=O)[nH]2)cc1,35*,0,-2,64*
CCN(CC)C(=O)Cn1c(CN2CCCCCC2)nc2ccccc21,-8,-5,-3,-1
CCc1cccc2c(C(=O)COc3ccc(C#N)cc3)c[nH]c12,3,32*,4,16
O=c1c(NCc2ccccc2Cl)nccn1-c1ccc2c(c1)OCO2,2,0,1,4
CN1CCN(c2ncnc3c2oc2ccc(Cl)cc23)CC1,-1,88*,12,2
COc1ccc(-c2nc(CNC(=O)c3ccccc3C)cs2)cc1,57*,-5,0,0
O=C(c1ccccc1)c1c(-c2ccccc2)oc2ccc(NS(=O)(=O)c3ccc(Cl)cc3)cc12,16,10,10,33*
Cc1c(C)n(-c2ccccc2)c2ncn(CC(=O)NC(C)c3ccccc3)c(=O)c12 (centres undefined),8,45*,6,20
COc1cc(C2CC(=O)Nc3nc(-c4ccccc4)[nH]c(=O)c32)cc(OC)c1O (centres undefined),24,47*,8,19
CNC(=O)c1cn2c3c(cc(F)cc3c1=O)CCC2C (centres undefined),4,14,3,1
COc1ccc(N2CC(c3nnc(NC(=O)CCCc4ccccc4)s3)CC2=O)cc1 (centres undefined),6,1,-1,9
CCOc1ccc(NC(=O)Cn2c(=O)n(CCC(=O)NCc3ccccc3OC)c(=O)c3ccccc32)cc1,12,19,1,34*
O=C(c1ccnc(N2CCCC2)c1)N1CCOC2(CC=CCN(Cc3ccccc3)C2=O)C1 (centres undefined),-8,-1,-1,-1
COc1ccc(C2c3c(-c4ccccc4O)n[nH]c3C(=O)N2Cc2ccncc2)cc1OC (centres undefined),9,1,3,0
Cc1ccc2[nH]c3c(=O)n(CCC4=CCCCC4)cnc3c2c1,10,10,3,1
COc1cccc(C(=O)Nc2nc(-c3ccco3)c(-c3ccco3)s2)c1,50*,25,52*,-8
COc1ccc(CCNC(=O)CCCn2c(SCC(=O)NCc3ccco3)nc3ccccc3c2=O)cc1OC,-5,37*,-1,5
COC[C@H]1CCCN1C(=O)CC[C@H]1CNC(=O)[C@@H]2[C@@H](CCN2Cc2csnn2)N1C,-5,10,6,3
O=c1cc(-c2ccc(O)c(O)c2)oc2cc(O)cc(O)c12,11,101*,25,36*
SMILES,USP7 block,OTUD3 block,UCHL1 inh,USP10 inh
Cc1ccc(CNC(=O)Cn2c(=O)n(CCCC(=O)NCc3ccc(F)cc3)c(=O)c3ccccc32)cc1,21,24,4,44*
COc1cc(Cl)c(NC(=O)C2Cc3ccccc3N2C(=O)c2ccccc2)c(OC)c1 (centres undefined),1,-2,1,36*
Cc1ccc2c(c1)c(=O)c(C(=O)c1ccccc1)cn2CC(=O)Nc1ccc2c(c1)OCO2,23,0,-1,31*
CC(C)CCn1c(=O)c2ccccc2n2c(CCC(=O)NC3CCCCCC3)nnc12,-32,38*,0,-6
Cc1[nH]nc(NC(=O)C2COc3ccccc3O2)c1-c1ccccc1 (centres undefined),-141,37*,32*,26
Cc1nnc(SCC(=O)Nc2ccc3[nH]c(=O)[nH]c3c2)n1Cc1ccccc1,1,5,2,-2
O=C(CN1Cc2ccccc2C1=O)N1CCC2(CC1)Nc1ccccc1S(=O)(=O)N2,-3,-5,-2,-3
